# Screening results: PubChem, National Center for Advancing Translational Sciences (NCATS)
# D2 ag-1 = activates the human D2 dopamine receptor | P14416 | HEK293 T-REx D2 cells, calcium flux agonist mode | activation, % at 2 µM | 340,000 tested, 0.53% active | AID 485358;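 active = activation over 3 SD above normal in the single-dose calcium agonist read, cut at about 30% in these data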; also: 0% is about no effect
#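 Calcium-flux readout, 1 cycle/sec over 180 s following compound pin transfer, in inducible HEK293 Trex D2 cells (force-coupled); dopamine controls included. Positive calcium responses during this window marked compounds as potential agonists.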
# D2 antag = antagonists of human D2 dopamine receptor | inhibition, % at 10 µM | P14416 | 340,000 tested, 2% active | HEK293 TREx D2 cells, calcium flux, dopamine EC80; in the data active = inhibition above about 30%; inactive = below that, where a call was filed; also: 0% is about no effect
#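 In this primary screen, negative modulation is detected by tracking calcium flux after an EC80 dopamine challenge in inducible HEK293 T-REx D2 cells preexposed to test compound for 180 s.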
# D2 PAM-1 = positively modulates the human D2 dopamine receptor allosterically | P14416 | HEK293 T-REx D2, calcium flux, EC20 dopamine potentiation | potentiation, % at 10 µM | 340,000 tested, 0.34% active | AID 485347;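 active = potentiation over 3 SD above the plate norm, cut at about 30% in these data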; also: 0% is about no effect
#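 Tetracycline-induced HEK293 T-REx cells force-coupled to calcium signalling expressed D2; compounds were pin-added after a 10 s baseline, read kinetically 180 s, then an EC20 dopamine challenge followed with a further 180 s calcium read.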
# D2 PAM-2 = positive allosteric modulators of human D2 dopamine receptor; P14416; DiscoveRx D2 beta-arrestin cells, luminescence, 90 min; 100% = 57 uM dopamine signal; potentiation, % (concentration not given with the values); 360,000 tested, 0.23% active; in the data active = potentiation above about 50%; inconclusive = mostly about 30% to 49%
#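 D2 cells co-treated with compound plus 50 nM dopamine (EC20) for 90 min at 37 deg C to detect potentiation. Beta-arrestin recruitment was read as enzyme-fragment luminescence after 1 h at ambient temperature. Full response was set by 57 uM dopamine.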
# D2 ag-2 = agonists of human D2 dopamine receptor (beta-arrestin). P14416. DiscoveRx PathHunter D2 beta-arrestin, luminescence, 90 min; 100% = 57 uM dopamine signal. activation, % (no concentration beside the values). 360,000 tested, 0.084% active. AID 624465; in the data active = activation above about 40%; inconclusive = between about 15% and that limit
#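 Agonist mode: compounds alone added to overnight-plated D2 PathHunter cells for 90 min at 37 C, with 57 uM final dopamine (EC100) defining full response. Beta-arrestin recruitment detected by chemiluminescent reagent, read after 1 h at ambient temperature.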
# D3 arrestin ag = D3 receptor agonism confirmed, beta-arrestin readout. shares compounds with D2 ag-1. DiscoveRx D3 beta-arrestin cells, luminescence, 90 min. Potency, µM (series often up to 76.9 µM), inactives show at the highest dose activation, most hits filed as activators. 2,300 tested, 4% active;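 also: potency is read from the fitted curve at half-maximal effect; 100% = dopamine control response; nearly all actives have a fitted effect of over 70% in size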
# Target sequence (P35462 whole entry, looked up): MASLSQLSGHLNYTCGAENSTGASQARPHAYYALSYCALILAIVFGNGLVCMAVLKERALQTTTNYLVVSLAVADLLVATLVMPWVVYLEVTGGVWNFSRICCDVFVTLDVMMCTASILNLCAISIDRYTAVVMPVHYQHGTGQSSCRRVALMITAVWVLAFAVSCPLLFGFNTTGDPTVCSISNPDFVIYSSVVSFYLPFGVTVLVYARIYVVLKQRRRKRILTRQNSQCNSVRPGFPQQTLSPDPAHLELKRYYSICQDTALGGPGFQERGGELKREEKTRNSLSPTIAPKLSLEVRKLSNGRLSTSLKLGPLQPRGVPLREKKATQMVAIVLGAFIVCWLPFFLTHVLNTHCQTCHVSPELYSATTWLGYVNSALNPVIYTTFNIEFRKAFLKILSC
# D2 ag-3 = D2 receptor agonism, beta-arrestin counterscreen. shares compounds with D2 ag-1. 2,300 tested, 5.9% active. Potency, µM (highest dose often 76.9 µM), for inactives: at the highest dose activation, actives largely listed as activators. DiscoveRx PathHunter D2 beta-arrestin, luminescence, 90 min; response scale: percent relative to full dopamine signal; also: potency is read from the fitted curve at half-maximal effect; % of control where 0% means no effect; nearly all actives have a fitted effect of over 70% in size
# * hit, by the source's call; ? = inconclusive; / = no result given. Compounds with a hit are over-represented: about 2.4% of the library has one in this group of screens. Unless noted, calls follow the shape of the dose curve; as a rule, active = well fitted activation curve with a large enough effect; inconclusive = small, poorly fitted or top-dose-only effect; inactive = flat fitted curve, though single readings scatter.
SMILES,D2 ag-1,D2 antag,D2 PAM-1,D2 PAM-2,D2 ag-2,D3 arrestin ag,D2 ag-3
COc1cc(Cl)c(C)cc1NC(=O)c1ccccc1NC(=O)CN1CCN(c2ccccn2)CC1,/,/,/,7,0,/,/
COc1ccc(-n2c(Cc3cccn3C)nnc2SCC(=O)N2CCCC2)cc1,59*,10,-21,-4,-1,-2%,-2%
O=C(CSc1ccc2nnc(-c3ccncc3)n2n1)NCC1CCCO1 (stereo not given),0,13,12,-6,-5,-11%,-1%
O=C(CCN1CCN(c2ccccc2)CC1)NNC(=S)Nc1ccccc1Cl,54*,66*,-22,-24,7,-3%,3%
Cc1ccc(N2CCN(c3c(CN4CCCC4)c(=O)oc4ccccc34)CC2)c(C)c1,0,/,-6,/,/,/,/
Cc1cc(=O)oc2cc(OC(C)C(=O)Nc3nccs3)ccc12 (stereo not given),/,/,/,-1,-3,-3%,-5%
Cc1ccc(C)n1CCN1CCN(C(=O)c2ccco2)CC1,25,3,7,-29,6,4%,9%
COc1cccc(CN2CCN(Cc3cc4ccccc4[nH]3)CC2CCO)c1 (stereo not given),31*,12,-18,-20,-1,-9%,-3%
COCCNC(=O)c1cccc(OC2CCN(C(C)COc3ccccc3)CC2)c1 (stereo not given),45*,25,-15,-2,-3,0%,13%
CCC(CC)C(=O)Nc1nnc(SCc2cc(=O)c3ccccc3[nH]2)s1,1,/,18,/,/,/,/
COc1ccc(C2=NOC(C(=O)NC(C)(C)C)C2)cc1 (stereo not given),1,-11,2,-1,-3,/,/
O=c1cc(CN2CCN(Cc3ccccc3)CC2)c2cc(Cl)ccc2o1,-1,4,-7,-47,-8,/,/
Oc1ccc(Cl)cc1C=NCCc1ccccc1,43*,24,-16,-7,10,?,17%
CC(C)(O)C#Cc1ccc(CN2CCN(C3CCCCC3)C(CCO)C2)s1 (stereo not given),42*,-7,-10,-12,-1,-15%,2%
CCC(C)N(CCNC(=O)c1ccc2c(c1)NC(=O)c1ccccc1S2)C1CCCCC1 (stereo not given),/,/,-28,-32,-6,-11%,-3%
CC(=O)c1ccc(OCCCC(=O)Nc2cc(S(=O)(=O)N(C)C)ccc2C)cc1,1,19,-17,-31,-4,/,/
CC1(C)CC(=O)C=C(/C=C/c2ccccc2)C1,-2,-7,10,-15,-4,-5%,0%
CC(COc1ccccc1)N1CCC(CO)(Cc2ccccc2)CC1 (stereo not given),68*,85*,-12,-11,?,6%,?
O=C(CN1CCc2ccccc2C1)Nc1cccc(S(=O)(=O)N2CCCC2)c1,53*,49*,-24,-9,0,?,?
COCCCNC(=O)Cn1c(=O)n(-c2ccc(C)cc2)c(=O)c2c1c1cc(C)ccc1n2C,1,/,-11,/,/,/,/
CN(Cc1ccccc1)C(=O)c1cc(-c2cccc(Cl)c2)on1,1,/,5,/,/,/,/
O=C(c1ccco1)N1CCN(Cc2cccc([N+](=O)[O-])c2)CC1,37*,-2,-14,-3,-2,-2%,6%
O=C(CCN1CCN(c2ccccc2F)CC1)Nc1cccc(F)c1,81*,80*,-24,-5,-4,?,?
Cc1ccc2c(c1)N(C(C)C(=O)NCc1ccc3c(c1)OCO3)C(=O)CO2 (stereo not given),0,16,-7,-3,5,-1%,-1%
O=C(NC(=S)Nc1ccc(CN2CCOCC2)cc1)c1ccccc1[N+](=O)[O-],/,/,/,-1,-1,-21%,-1%
SMILES,D2 ag-1,D2 antag,D2 PAM-1,D2 PAM-2,D2 ag-2,D3 arrestin ag,D2 ag-3
CN(C)S(=O)(=O)N(CC(=O)NCCSCc1cccc(Cl)c1)c1ccccc1,-2,/,14,/,/,/,/
COc1ccc(-c2nc3scc(CCNS(=O)(=O)c4ccc(C)cc4)n3n2)cc1,1,/,-1,/,/,/,/
CC(=O)c1ccc(OCC(O)CN2CCN(Cc3ccccc3)CC2)cc1 (stereo not given),9,17,-3,-3,-7,-21%,4%
Cc1ccc(NC(=O)CSc2nc3ccc(NC(=O)CCc4ccccc4)cc3s2)cc1,2,/,18,/,/,/,/
CCOc1cc(C)c(Cl)cc1S(=O)(=O)NCCOC,59*,32*,-18,-4,-1,-8%,-3%
O=C(c1ccco1)N1CCN(Cc2csc(-c3ccccc3Cl)n2)CC1,41*,14,-25,-37,0,-3%,7%
N#CC[C@H](Cc1ccccc1)N1CCN(CCc2ccccc2)CCC1=O,50*,34*,-17,-20,-2,15%,1%
COc1cc(OC)c(OC)cc1CCC(C)NCCC(c1ccccc1)c1ccccc1 (stereo not given),50*,49*,-18,-39,14,3%,?
CN1CCN(Cc2c(C#N)c3ccccc3n2C)CC1,0,6,-19,-4,-2,/,/
CCCC1OC(c2cc3c(cc2Cl)OCO3)OCC1CC (stereo not given),/,/,/,-5,1,/,/
COc1cc2c(cc1OC)C1CC(=O)C(CC(C)C)CN1CC2 (stereo not given),48*,21,-20,-30,7,-10%,13%
COc1ccc([N+](=O)[O-])cc1NC(=O)CCN1CCN(c2ccccc2)CC1,/,/,/,6,47*,?,?
COc1ccc(S(=O)(=O)N2CCC(N3CCN(Cc4ccccc4)CC3)CC2)cc1,77*,74*,-20,-2,14,-9%,27%
Cc1cc(Nc2ccc(Br)c(C)c2)n2nc(-c3ccco3)nc2n1,0,/,1,/,/,/,/
O=C1CC(=C(c2ccccc2)c2ccccc2)C(=O)N1CCCN1CCN(c2cccc(Cl)c2)CC1,-1,11,-6,-20,3,/,/
CC(CCc1ccccc1)NC(=O)CSc1n[nH]c(-c2ccc(F)cc2)n1 (stereo not given),0,/,/,/,/,/,/
O=C(O)/C=C/C(=O)NCCCc1ccccc1,0,14,6,-3,-2,-3%,-4%
CCC(C)NC(=O)Cn1ncc2c([nH]c3ccc(C)cc32)c1=O (stereo not given),0,/,15,/,/,/,/
Fc1ccccc1N1CCN(Cc2cccnc2)CC1,73*,68*,-21,1,?,?,?
Cc1cc(NC(=O)c2ccco2)ccc1-n1cnnn1,/,/,/,5,-1,0%,-1%
COc1cc(/C=N/NC(=O)c2ccc(CN3c4cccc5cccc(c45)S3(=O)=O)cc2)cc(OC)c1O,1,-4,2,0,7,/,/
